# Laboratory results reported in PubChem BioAssay AID434958 (Southern Research Specialized Biocontainment Screening …, 2010).
# Among all 1,200 compounds or so, about 400 (33%) were called active. The rule behind the calls is not given here. Not all results are given here. Potency and affinity values are given separately.
# Test: mammalian cell cytotoxicity, dose response, cytotoxicity control (AID 434958);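 note: cells exposed to compound for 72 hours before readout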
# Conditions: cytotoxicity counter-screen; series mostly up to 40 µM; viability: at the top concentration
row,SMILES,viability
1,CCOc1ccc(N2C(=O)CC(N)C2=O)cc1 (stereo unspecified),101% (inactive)
2,CCCC(C)NC(=O)c1ccc(OCc2ccc(Cl)cc2)c(OC)c1 (stereo unspecified),80% (inactive)
3,O=C(NC1CCCCCCC1)c1ccc(Br)cc1,97% (inactive)
4,Cc1ccc(C)c(N2CCN(C3CCCC(C)C3)CC2)c1 (stereo unspecified),95.6% (inactive)
5,O=C(Nc1ccc(Cl)cc1)C1CC2CCCC(C1)C2=O (stereo unspecified),101% (inactive)
6,Cc1ccc(NC(=O)CSc2n[nH]c(-c3ccco3)n2)cc1,95.4% (inactive)
7,CCCC(C(=O)N1CCOCC1)N1C(=O)C2C3C=CC(C3)C2C1=O (stereo unspecified),107% (inactive)
8,Cc1ccc(C(=O)Nc2c(C)cc(C)c3cccnc23)cc1,92.3% (inactive)
9,Cc1c(C(=O)c2ccccc2)oc2ccc3ccccc3c12,101% (inactive)
10,COCCOC(=O)c1c(C)oc2ccc(OC(=O)c3c(OC)cccc3OC)cc12,80.5% (inactive)
11,COc1ccc(-c2c(-c3ccsc3)oc3ccc(N4CCOCC4)cc23)cc1,84.5% (inactive)
12,Cc1nn(C)c(C)c1C1C(C#N)=C(N)OC2=C1C(=O)CCC2 (stereo unspecified),106% (inactive)
13,Cc1cccnc1NC(=O)c1cc2ccccc2oc1=O,86.4% (inactive)
14,Cc1ccc(C)c(NC(=O)C2Cc3ccccc3CN2C(=O)OCc2ccccc2)c1 (stereo unspecified),107% (inactive)
15,CNc1ccccc1NC(=O)C1CCCN1C(=O)OCc1ccccc1 (stereo unspecified),101% (inactive)
16,O=C(NC(=S)N1CCOCC1)c1ccc([N+](=O)[O-])cc1,107% (inactive)
17,NC(=O)CN1C(=O)C(O)(CC(=O)/C=C\C=C\c2ccccc2)c2ccccc21 (stereo unspecified),105% (inactive)
18,C=CCC(Nc1ccccc1)C12C=CC(O1)C(C(=O)OC)=C2C(=O)OC (stereo unspecified),106% (inactive)
19,COc1cc(C(=O)N/N=C/c2ccc(OC(=O)c3cccc(C)c3)cc2)ccc1O,97% (inactive)
20,COc1ccc2ccccc2c1/C=N/NC(=O)c1cccc(C)c1,80.4% (inactive)
21,Cc1ccccc1NC(=O)/C(C#N)=C\c1cc(C)n(-c2ccc(C(=O)O)cc2)c1C,86.8% (inactive)
22,O=C(COc1ccc2ccccc2c1)Nc1nc2ccccc2[nH]1,104% (inactive)
23,Cc1cc(C)c(OCC(=O)Nc2nc3ccccc3[nH]2)c(C)c1,90.8% (inactive)

row,SMILES,viability
1,Cc1ccc(SCc2c(C#N)c3ccccc3n2C)cc1,93.7% (inactive)
2,Clc1ccc(Cn2cc(/C=N/n3cnnc3)c3ccccc32)cc1,88% (inactive)
3,Nc1nc(Sc2ncccc2[N+](=O)[O-])n[nH]1,105% (inactive)
4,Cc1nnnn1/C(=C\c1ccccc1)C(=O)OCC(=O)NC1CCCCC1,105% (inactive)
5,CCOC(=O)CNC(=O)CSc1ncnc2c1cnn2Cc1ccccc1,101% (inactive)
6,Cc1cc(C)n(-c2nc3ccccc3c(=O)n2OCC(=O)N(C)C)n1,102% (inactive)
7,CC1CCN(C(=S)NC(=O)c2ccccc2)CC1,103% (inactive)
8,CCc1cc2c(=O)nc3n(c2s1)Cc1ccccc1/C3=C(/O)c1ccc(F)cc1,85.5% (inactive)
9,CCC(CC)c1nnc(NC(=O)c2cc(-c3ccccc3)nc3ccccc23)s1,85.5% (inactive)
10,CCCSc1nnc(NC(=O)c2sc3nc(-c4cccs4)ccc3c2N)s1,89% (inactive)
11,COc1cc(OC)c(OC)cc1/C=C1\CCC(C2CCCC2)C1=O (stereo unspecified),93.4% (inactive)
12,O=C(NCc1ccc2c(c1)OCO2)C(=O)NC1CCCCC1,85.3% (inactive)
13,CCCCn1nc2cc(C(=O)NCC34CC5CC(CC(C5)C3)C4)ccc2c1OCC,83.6% (inactive)
14,O=C(CSc1nnc(-c2ccncc2)o1)c1cccc([N+](=O)[O-])c1,99% (inactive)
15,O=C(OCC(=O)c1c[nH]c2ccccc12)c1cccc([N+](=O)[O-])c1,91.4% (inactive)
16,O=C(Cn1nnc2c(cnn2-c2ccccc2)c1=O)N1CCN(c2ccccc2F)CC1,97.6% (inactive)
17,CCN(CCNC(=O)Nc1ccc(Cl)cc1)c1ccccc1,103% (inactive)
18,CCOC(=O)c1nn(-c2ccc(Cl)cc2)cc1O,98.1% (inactive)
19,S=c1nccc(-c2ccc3c(c2)CCO3)[nH]1,94.1% (inactive)
20,CC(=O)Nc1scc(C)c1-c1nc2ccccc2s1,88.1% (inactive)
21,Cc1ccc(C(=O)Nc2nc3ccccc3s2)s1,84.5% (inactive)
22,O=C1S/C(=C\C=C\c2ccco2)C(=O)N1c1ccccc1,100% (inactive)
23,O=C1CS/C(=N/N=C2C3CC4CC(C3)CC2C4)N1,95% (inactive)

row,SMILES,viability
1,NC(=S)N/N=C/c1ccc(/C=N/NC(N)=S)cc1,102% (inactive)
2,CCOC(OCC)c1cn(Cc2ccc3c(c2)C(=O)c2ccccc2C3=O)nn1,92.2% (inactive)
3,S=C(Nc1ccccc1)Nc1ccc(Cl)cn1,92.4% (inactive)
4,c1ccc(CSc2nnc(-c3ccco3)o2)cc1,98.6% (inactive)
5,O=C(Cn1c(=O)n(CCCC(=O)NC2CCCC2)c(=O)c2ccccc21)NCCC1=CCCCC1,110% [at 20 µM] (inactive)
6,COc1cc(/C=C/c2ccc3cccc([N+](=O)[O-])c3n2)ccc1OCC(=O)O,107% (inactive)
7,CCOc1ccc(NC(=O)/C(C#N)=C/c2cn(CC(=O)O)c3ccccc23)cc1,102% (inactive)
8,CC(C)(C)c1nc2scc(-c3cccs3)c2c(=O)o1,89.9% (inactive)
9,O=C(CSc1nnc(-c2cnccn2)n1Cc1ccco1)Nc1ccc(Br)cc1,100% (inactive)
10,CN(NC(=O)c1c(Cl)cccc1Cl)c1cccc(Cl)n1,95% (inactive)
11,Cc1onc(-c2ccccc2Cl)c1C(=O)NCc1ccc2c(c1)cc(C)n2C,98.7% (inactive)
12,c1ccc(OCc2nnc(-c3ccccc3)o2)cc1,89% (inactive)
13,CC1(C)CCN2CCC(C)(C)c3c(O)ccc1c32,95.8% (inactive)
14,CCN(CC)C(=O)Cn1cc(C(=O)C(=O)N2CCN(c3ccccc3)CC2)c2ccccc21,96.2% (inactive)
15,C#C[C@]1(O)CC[C@H]2[C@@H]3CCC4=C(CCC(=O)C4)[C@H]3CC[C@@]21C,104% (inactive)
16,Cc1ccc(SCc2c(-c3ccccc3)nn(C)c2Cl)cc1,93.7% (inactive)
17,O=C(N/N=C/c1c(O)n(Cc2ccc(F)cc2)c(=S)[nH]c1=O)c1ccncc1,99.3% (inactive)
18,COC(=O)Cn1nc(-c2ccccc2)c2ccccc21,102% (inactive)
19,COC(=O)c1c(C(=O)OC)c(C)n(Cc2ccco2)c1C,102% (inactive)
20,CCOc1cc(CNCCN(C)C)c(Cl)cc1OCC(=O)NCCc1ccccc1,88.7% (inactive)
21,CCc1ccc(NC(=O)c2c(Cl)nc(C)c(Cl)c2C)cc1,80.3% (inactive)
22,Cc1cc(=O)[nH]c(N/N=C/c2c(O)n(-c3ccccc3)c(=O)c3ccccc23)n1,97.6% (inactive)
23,Cc1nn(-c2ccccc2)cc1/C=N/NC(N)=S,106% (inactive)

row,SMILES,viability
1,Cc1ccccc1/C=N\NC(=O)c1csnn1,96% (inactive)
2,COc1ccc(/C=N\NC(=O)c2sc(N)nc2C)cc1OC,87.3% (inactive)
3,CCN(CC)C(=O)C1CCCN(c2ccc([N+](=O)[O-])cc2/C=N/NC(=O)c2cccc(O)c2)C1 (stereo unspecified),84.6% (inactive)
4,O=C(N/N=C/c1c(Cl)cccc1Cl)c1cccc(F)c1,88.5% (inactive)
5,CCc1ccc(NC(=S)Nc2ccc3[nH]c(=O)[nH]c3c2)cc1,94.7% (inactive)
6,COc1ccc([N+](=O)[O-])cc1NC(=O)c1ccc(Br)s1,96.1% (inactive)
7,CCOC(=O)c1c(NC(=O)COC(=O)c2ncc(Cl)c(Cl)c2Cl)sc(C(=O)N(C)C)c1C,101% (inactive)
8,COc1cc(OC)c2ccc(=O)oc2c1C(CC(=O)N1CCN(c2ccccc2)CC1)c1ccc2c(c1)OCO2 (stereo unspecified),108% (inactive)
9,CCC(C(=O)Nc1ccccc1N1CCCC1)c1ccccc1 (stereo unspecified),99.2% (inactive)
10,CCOCC(=O)N1CCN(c2ccc(F)cc2)CC1,91.1% (inactive)
11,O=C(c1cccc(Cl)c1)N1CCN(Cc2ccccc2F)CC1,102% (inactive)
12,Cc1ccc(CNC(=O)c2ccccc2NC(=O)CSc2nnnn2C)cc1,102% (inactive)
13,Cc1ccc(C)c(NC(=O)COC(=O)c2ccc(S(=O)(=O)N3CCCCC3)cc2)c1,93.8% (inactive)
14,O=c1[nH]c(C2CCN(S(=O)(=O)c3ccc(S(=O)(=O)NC4CC4)cc3)CC2)nc2c1nnn2Cc1ccc(F)cc1,110% (inactive)
15,COc1cccc(-c2nnn(CC(=O)Nc3cc(OC)c(NC(=O)c4ccco4)cc3OC)n2)c1,85.2% (inactive)
16,COCCCn1c(=O)/c(=C\c2ccccc2OC(C)C)s/c1=C(/C#N)C(=O)Nc1ccc(C(=O)O)cc1,87% (inactive)
17,O=C1c2ccccc2N2C(=O)c3ccccc3C2N1O (stereo unspecified),98.3% (inactive)
18,CSc1ccccc1NC(=O)c1c(Br)cnn1C,91.4% (inactive)
19,C(=N\n1cnnc1)/c1ccc(-c2ccccc2)cc1,93.4% (inactive)
20,CCc1ccc(N2C(=O)c3sc4nnc(-c5ccccc5)c(=O)n4c3C2=O)cc1,95% (inactive)
21,Cn1c(/C=C/c2ccc(Cl)cc2)nc2ccccc2c1=O,94.1% (inactive)
22,CCOc1ccc2c(c1)c(C(C)=O)c(C)n2-c1ccccc1,86.3% (inactive)
23,CCOC(=O)c1sc(NC(=O)CN2CCN(c3ccc(OC)cc3)CC2)nc1C,92.4% (inactive)

row,SMILES,viability
1,O=c1cc(C(F)(F)F)c2sc(N3CCCCC3)nc2[nH]1,94.1% (inactive)
2,COc1ccc(NC(=O)CCC2CCCC2)cc1OC,98% (inactive)
3,CCN(CC)C(=O)COc1ccc(-c2nnc(Nc3ccc(OC)c(C(=O)NC)c3)c3ccccc23)cc1,91.5% (inactive)
4,CCCc1cc(C(=O)Nc2ccc(C(C)=O)cc2)no1,95.1% (inactive)
5,O=C1c2cccc3c(N4CCCCC4)ccc(c23)C(=O)N1c1ccccn1,95.5% (inactive)
6,COC(=O)c1ccc(-c2cc(C(=O)O)c3cc4c(cc3n2)OCCO4)cc1,98.5% (inactive)
7,C/C(=N\NC(=O)c1csc2ccccc12)c1ccc(O)cc1,87.5% (inactive)
8,C/C(=N\NC(=O)c1ccncc1)c1c(O)n(-c2ccccc2)c(=O)[nH]c1=O,99.5% (inactive)
9,O=C(NN=C(Cc1ccccc1)Cc1ccccc1)c1ccccc1F,84.8% (inactive)
10,C/C(=N/NC(=O)c1ccccn1)c1ccncc1,96.5% (inactive)
11,S=C(Nc1ccccc1Cl)N1CCCC(c2ccccc2)=N1,87.8% (inactive)
12,CCN(CC)c1ccc(C=N/C(C#N)=C(\N)C#N)cc1,96.9% (inactive)
13,COc1nc(-c2ccccc2)ccc1-c1noc(-c2cccnc2)n1,87.6% (inactive)
14,CCn1nc(C)c([N+](=O)[O-])c1C(=O)NNC(=O)c1ccccc1Cl,103% (inactive)
15,COc1cccc(-c2ccc(-c3noc(-c4ccccc4F)n3)c(OC)n2)c1,81.9% (inactive)
16,Cc1cc(Br)cc2c(C(=O)NCC3CCCO3)cc(-c3ccccc3)nc12 (stereo unspecified),83% (inactive)
17,CCCn1c2ccccc2c2nnc(SCC(=O)OCC)nc21,104% (inactive)
18,CC(C)(C)c1cc(Cc2ccccc2)[nH]n1,94.1% (inactive)
19,COc1ccc([N+](=O)[O-])cc1NS(=O)(=O)c1ccc(Cl)c(C(=O)Nc2sc3c(c2C#N)CCCCC3)c1,99% (inactive)
